Key:
Assay in all cases: log2 ratio of Biotin-Ahx-Ub-VS probe labelling (fragment/DMSO); higher = less target engagement (more negative = stronger competition), active = hit call of the paper (q ≤ 0.05, log2 ratio ≤ -1)
Details in all cases: compound concentration: 200 uM; treatment time: 3 h
OTUD6B = target: T1, OTUD6B (UniProt Q8N6M0)
T1 sequence (whole entry): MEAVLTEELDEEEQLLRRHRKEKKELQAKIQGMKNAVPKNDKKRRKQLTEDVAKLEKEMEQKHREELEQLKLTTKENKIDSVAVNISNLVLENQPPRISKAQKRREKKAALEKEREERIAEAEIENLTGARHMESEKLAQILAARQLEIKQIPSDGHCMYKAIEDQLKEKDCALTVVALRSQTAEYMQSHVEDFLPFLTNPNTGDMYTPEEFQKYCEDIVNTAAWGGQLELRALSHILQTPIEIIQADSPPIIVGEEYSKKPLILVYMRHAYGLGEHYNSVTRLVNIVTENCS
Outline: (§1)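 Labelling with Biotin-Ahx-Ub-VS (0.5 µM final, 1 h) followed a 3 h triplicate treatment of HEK293T lysate (495 µg per sample, Tris/CHAPS/IGEPAL buffer with protease inhibitors) with fragment at 200 µM or vehicle. Labelled DUBs were NeutrAvidin-enriched, digested with LysC and trypsin, and run by diaPASEF LC-MS/MS. The values, average log2 fragment/vehicle ratios by unpaired t-test, come from global-median-normalised Spectronaut label-free quantities. Proteins with ≥2 unique peptides were used.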

OTUD7B = target: T2, OTUD7B (UniProt Q6GQQ9)
T2 sequence (whole entry): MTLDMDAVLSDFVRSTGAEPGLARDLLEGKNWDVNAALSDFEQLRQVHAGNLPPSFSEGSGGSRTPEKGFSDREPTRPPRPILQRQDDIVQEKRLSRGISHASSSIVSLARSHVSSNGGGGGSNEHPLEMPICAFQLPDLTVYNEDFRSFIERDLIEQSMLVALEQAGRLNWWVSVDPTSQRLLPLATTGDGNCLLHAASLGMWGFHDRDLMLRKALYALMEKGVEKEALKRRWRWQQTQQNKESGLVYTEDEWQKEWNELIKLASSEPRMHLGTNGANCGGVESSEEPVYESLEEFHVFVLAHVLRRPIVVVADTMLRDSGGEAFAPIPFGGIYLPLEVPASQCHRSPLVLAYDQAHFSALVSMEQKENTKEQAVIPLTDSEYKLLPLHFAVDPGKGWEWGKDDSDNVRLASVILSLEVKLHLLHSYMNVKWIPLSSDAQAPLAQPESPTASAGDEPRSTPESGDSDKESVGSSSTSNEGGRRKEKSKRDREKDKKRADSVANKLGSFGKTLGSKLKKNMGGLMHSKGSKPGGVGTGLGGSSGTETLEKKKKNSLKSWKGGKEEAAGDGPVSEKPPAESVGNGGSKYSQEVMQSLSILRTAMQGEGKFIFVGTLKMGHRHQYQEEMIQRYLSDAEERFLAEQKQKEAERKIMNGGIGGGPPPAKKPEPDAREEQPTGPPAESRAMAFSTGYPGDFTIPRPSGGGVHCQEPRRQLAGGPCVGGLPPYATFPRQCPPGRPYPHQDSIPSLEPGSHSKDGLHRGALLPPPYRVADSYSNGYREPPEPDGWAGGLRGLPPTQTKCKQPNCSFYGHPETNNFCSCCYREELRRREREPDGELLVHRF
Outline: as §1

PRPF8 = PRPF8 (UniProt Q6P2Q9)
Outline: as §1

PSMD7 = target: T3, PSMD7 (UniProt P51665)
T3 sequence (whole entry): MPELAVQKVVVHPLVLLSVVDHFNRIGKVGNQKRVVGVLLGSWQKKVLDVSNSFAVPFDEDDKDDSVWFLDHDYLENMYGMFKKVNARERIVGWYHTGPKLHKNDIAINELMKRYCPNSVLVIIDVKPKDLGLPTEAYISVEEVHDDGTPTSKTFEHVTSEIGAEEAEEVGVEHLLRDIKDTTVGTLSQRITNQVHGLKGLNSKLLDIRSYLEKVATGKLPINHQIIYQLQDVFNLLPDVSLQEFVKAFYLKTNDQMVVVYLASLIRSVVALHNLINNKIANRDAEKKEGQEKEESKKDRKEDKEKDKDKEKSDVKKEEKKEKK
Outline: as §1

UCHL1 = UCHL1 (UniProt P09936)
UCHL1, sequence (P09936 whole entry, looked up): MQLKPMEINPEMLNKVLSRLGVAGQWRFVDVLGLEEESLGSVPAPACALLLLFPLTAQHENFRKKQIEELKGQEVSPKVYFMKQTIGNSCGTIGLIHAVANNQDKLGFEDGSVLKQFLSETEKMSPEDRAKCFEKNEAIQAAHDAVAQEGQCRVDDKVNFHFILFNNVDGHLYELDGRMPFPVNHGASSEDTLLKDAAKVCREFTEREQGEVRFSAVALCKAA
Outline: as §1

UCHL3 = target: T4, UCHL3 (UniProt P15374)
T4 sequence (whole entry): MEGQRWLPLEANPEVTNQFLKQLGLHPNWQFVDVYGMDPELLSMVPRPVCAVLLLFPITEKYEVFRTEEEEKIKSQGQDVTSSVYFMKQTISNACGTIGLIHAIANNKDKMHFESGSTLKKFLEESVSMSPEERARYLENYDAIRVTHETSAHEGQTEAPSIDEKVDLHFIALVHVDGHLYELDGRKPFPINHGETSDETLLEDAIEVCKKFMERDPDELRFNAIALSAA
Outline: as §1

UCHL5 = target: T5, UCHL5 (UniProt Q9Y5K5)
T5 sequence (whole entry): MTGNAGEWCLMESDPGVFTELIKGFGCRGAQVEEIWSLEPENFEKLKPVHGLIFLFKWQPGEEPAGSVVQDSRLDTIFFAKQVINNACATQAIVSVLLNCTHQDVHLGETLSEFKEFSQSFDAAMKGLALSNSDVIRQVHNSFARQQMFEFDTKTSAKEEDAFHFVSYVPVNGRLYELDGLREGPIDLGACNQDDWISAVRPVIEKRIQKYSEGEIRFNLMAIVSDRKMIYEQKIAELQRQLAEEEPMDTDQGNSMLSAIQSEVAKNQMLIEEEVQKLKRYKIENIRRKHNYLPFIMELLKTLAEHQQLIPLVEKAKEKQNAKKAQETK
Outline: as §1

USP10 = USP10 (UniProt Q14694)
USP10, sequence (Q14694 whole entry): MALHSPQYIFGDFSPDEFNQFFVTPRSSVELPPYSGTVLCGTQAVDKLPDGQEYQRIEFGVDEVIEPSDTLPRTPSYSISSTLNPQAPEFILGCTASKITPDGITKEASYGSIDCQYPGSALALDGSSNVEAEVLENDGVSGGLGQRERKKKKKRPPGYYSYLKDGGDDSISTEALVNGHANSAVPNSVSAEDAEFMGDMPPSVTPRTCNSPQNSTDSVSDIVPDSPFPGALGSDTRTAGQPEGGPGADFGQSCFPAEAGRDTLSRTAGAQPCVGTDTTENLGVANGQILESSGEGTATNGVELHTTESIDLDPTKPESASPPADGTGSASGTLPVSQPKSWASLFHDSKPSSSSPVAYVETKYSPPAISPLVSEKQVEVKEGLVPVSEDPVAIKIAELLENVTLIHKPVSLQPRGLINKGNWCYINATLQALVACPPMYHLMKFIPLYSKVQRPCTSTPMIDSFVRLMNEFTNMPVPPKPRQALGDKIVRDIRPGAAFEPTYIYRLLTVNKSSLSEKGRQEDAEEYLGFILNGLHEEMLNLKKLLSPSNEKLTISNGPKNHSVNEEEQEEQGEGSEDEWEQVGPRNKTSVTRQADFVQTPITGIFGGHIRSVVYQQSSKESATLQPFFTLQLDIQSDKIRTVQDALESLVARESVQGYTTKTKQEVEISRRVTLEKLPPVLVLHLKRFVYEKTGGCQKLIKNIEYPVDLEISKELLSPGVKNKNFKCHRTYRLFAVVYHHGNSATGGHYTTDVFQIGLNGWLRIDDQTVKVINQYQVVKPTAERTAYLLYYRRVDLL
Outline: as §1

USP15 = target: T6, USP15 (UniProt Q9Y4E8)
T6 sequence (whole entry): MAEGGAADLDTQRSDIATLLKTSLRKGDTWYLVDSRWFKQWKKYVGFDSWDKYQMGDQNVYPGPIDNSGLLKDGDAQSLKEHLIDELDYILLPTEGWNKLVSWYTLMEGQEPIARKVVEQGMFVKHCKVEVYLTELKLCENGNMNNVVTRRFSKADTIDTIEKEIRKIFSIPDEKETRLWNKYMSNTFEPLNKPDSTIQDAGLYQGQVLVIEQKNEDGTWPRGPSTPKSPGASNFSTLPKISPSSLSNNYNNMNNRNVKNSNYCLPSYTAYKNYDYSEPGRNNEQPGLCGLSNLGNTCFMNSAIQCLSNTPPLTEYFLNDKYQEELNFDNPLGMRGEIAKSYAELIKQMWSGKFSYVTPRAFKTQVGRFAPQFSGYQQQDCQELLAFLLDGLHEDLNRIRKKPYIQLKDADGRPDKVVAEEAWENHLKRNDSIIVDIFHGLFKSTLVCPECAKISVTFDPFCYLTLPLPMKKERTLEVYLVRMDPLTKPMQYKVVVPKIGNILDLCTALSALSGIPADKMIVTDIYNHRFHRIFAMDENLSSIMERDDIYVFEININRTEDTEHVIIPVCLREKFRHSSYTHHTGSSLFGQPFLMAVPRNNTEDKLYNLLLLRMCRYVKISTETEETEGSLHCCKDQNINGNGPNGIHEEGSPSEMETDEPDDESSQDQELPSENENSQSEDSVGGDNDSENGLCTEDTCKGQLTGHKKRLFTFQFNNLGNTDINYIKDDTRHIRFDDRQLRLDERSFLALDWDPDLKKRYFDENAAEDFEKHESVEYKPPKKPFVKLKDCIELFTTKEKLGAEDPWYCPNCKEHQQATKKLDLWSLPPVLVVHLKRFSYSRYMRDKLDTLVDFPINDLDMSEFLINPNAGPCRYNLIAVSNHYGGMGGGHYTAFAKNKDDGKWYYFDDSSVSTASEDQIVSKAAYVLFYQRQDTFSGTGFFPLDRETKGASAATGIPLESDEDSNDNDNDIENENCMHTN
Outline: as §1

Measured: log2 ratio of Biotin-Ahx-Ub-VS probe labelling

CN(C)C(=O)c1ccc(NC(=O)CCl)cc1
active: UCHL1 -1.46
inactive: OTUD6B -0.253 | OTUD7B -0.664 | PRPF8 -0.106 | PSMD7 -0.259 | UCHL3 -0.282 | UCHL5 -0.194 | USP10 -0.0447 | USP15 0.0049

— the supplement of paper PMC11732987, “Enantioselective OTUD7B fragment discovery through chemoproteomics screening and high-throughput optimisation” (Communications Chemistry, 2025)
